Results filed as inconclusive are left out. Calls of active or inactive are those of the source. Unless noted, calls come from the whole dose curve; as a rule, active = well fitted curve in the direction sought with a large enough effect in the repeat runs; inconclusive = weak or mixed curves; inactive = no such curve, though single readings can be large; an effect the other way counts as inactive or inconclusive.
Legend:
[1] = qHTS assay to identify small molecule antagonists of the estrogen related receptor (ERR) signaling pathway from Tox21 library - cell viability counter screen (AID 1224834); note: nearly all actives have a fitted effect of over 30% in size
How it was run: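 CellTiter-Fluor fluorescence measured; ERR cells; 17.5 h compound incubation at 37 C; 30 min reagent step.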

[2] = biological target: Luciferin 4-monooxygenase (Photinus pyralis) (UniProt P08659); test: qHTS assay to identify small molecule inhibitors of firefly luciferase (AID 1224835); note: nearly all actives have a fitted effect of over 25% in size
Luciferin 4-monooxygenase (Photinus pyralis), sequence (P08659 whole entry, looked up): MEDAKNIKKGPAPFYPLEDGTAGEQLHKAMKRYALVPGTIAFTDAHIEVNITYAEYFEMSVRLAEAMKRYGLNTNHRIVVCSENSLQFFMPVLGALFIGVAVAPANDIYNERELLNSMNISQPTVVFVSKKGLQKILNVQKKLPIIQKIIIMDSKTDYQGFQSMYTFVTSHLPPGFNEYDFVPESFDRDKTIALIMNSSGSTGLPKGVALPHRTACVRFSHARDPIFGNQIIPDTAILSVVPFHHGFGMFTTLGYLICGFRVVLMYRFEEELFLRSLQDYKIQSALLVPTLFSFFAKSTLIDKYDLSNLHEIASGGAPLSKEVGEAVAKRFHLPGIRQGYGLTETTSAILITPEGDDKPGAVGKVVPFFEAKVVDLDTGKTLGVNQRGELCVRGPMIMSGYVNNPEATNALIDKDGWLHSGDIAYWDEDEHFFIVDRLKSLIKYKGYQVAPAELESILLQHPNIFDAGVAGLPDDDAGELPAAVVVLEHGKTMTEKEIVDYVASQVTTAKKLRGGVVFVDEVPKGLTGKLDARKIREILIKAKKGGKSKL
How it was run: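 Inhibition of purified Photinus luciferase is measured by luminescence. Substrate levels (D-luciferin, ATP) sit at their KM values. Each compound is tested in a concentration series.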

[3] = qHTS assay to identify small molecule agonists of the constitutive androstane receptor (CAR) signaling pathway - cell viability counter screen (AID 1224836); note: nearly all actives have a fitted effect of over 45% in size
How it was run: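 HepG2 cells stably carrying hCAR and a CYP2B6-2.2kb reporter; 15-concentration compounds plus PK11195 (final 0.75 uM), 23 hr at 37 C/5% CO2. Viability read by CellTiter-Fluor fluorescence.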

[4] = qHTS assay to identify small molecule antagonists of the constitutive androstane receptor (CAR) signaling pathway - cell viability counter screen (AID 1224837); note: nearly all actives have a fitted effect of over 45% in size
How it was run: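 Using CellTiter-Fluor, viability is scored in HepG2 cells stably carrying hCAR and a 2.2kb CYP2B6 reporter after 23 hr compound exposure across 15 concentrations, with CITCO present at 50 nM.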

[5] = biological target: Nuclear receptor subfamily 1 group I member 3 (Homo sapiens) (UniProt Q14994); test: qHTS assay to identify small molecule antagonists of the constitutive androstane receptor (CAR) signaling pathway (AID 1224838);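 note: HepG2 cells stably expressing hCAR with CYP2B6 luciferase reporter stimulated by CITCO; nearly all actives have a fitted effect of over 40% in size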
Nuclear receptor subfamily 1 group I member 3 (Homo sapiens), sequence (Q14994 whole entry, looked up): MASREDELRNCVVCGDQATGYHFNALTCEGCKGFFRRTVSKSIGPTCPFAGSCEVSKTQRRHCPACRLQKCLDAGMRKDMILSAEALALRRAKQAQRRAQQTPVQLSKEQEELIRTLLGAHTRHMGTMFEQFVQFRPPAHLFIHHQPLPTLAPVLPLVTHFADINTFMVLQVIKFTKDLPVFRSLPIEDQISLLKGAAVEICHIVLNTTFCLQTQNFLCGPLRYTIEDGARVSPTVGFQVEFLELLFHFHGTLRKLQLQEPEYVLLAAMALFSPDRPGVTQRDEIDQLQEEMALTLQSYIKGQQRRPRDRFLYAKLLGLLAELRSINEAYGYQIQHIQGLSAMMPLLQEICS
How it was run: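 Reporter luminescence was quantified after 24 h exposure of hCAR/CYP2B6-2.2kb double-stable HepG2 cells to compounds at 15 concentrations in the presence of 50 nM CITCO final.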

[6] = biological target: Nuclear receptor subfamily 1 group I member 3 (Homo sapiens) (UniProt Q14994); test: qHTS assay to identify small molecule agonists of the constitutive androstane receptor (CAR) signaling pathway (AID 1224839);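 note: HepG2 cells stably carrying human CAR and a CYP2B6 luciferase reporter; nearly all actives have a fitted effect of over 15% in size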
How it was run: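 HepG2 cells stably co-transfected with hCAR and a CYP2B6-2.2kb luciferase reporter; compounds at 15 concentrations with 0.75 uM PK11195 present. After 24 hr at 37 C, luciferase read by ONE-Glo luminescence.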

[7] = qHTS assay to identify small molecule antagonists of the estrogen related receptor signaling pathway with the pleiotropic PPARgamma coactivator (PGC) from Tox21 10K library - cell viability counter screen (AID 1224840; active = well fitted cell-killing curve with a large enough effect in the repeat runs, not every such curve was filed as active; note: nearly all actives have a fitted effect of over 40% in size)
How it was run: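 Here the PGC/ERR cells serve as a cytotoxicity control: they are exposed to compounds for 17.5 hours at 37 C, and live-cell signal is quantified using CellTiter-Fluor fluorescence.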

[8] = qHTS assay to identify small molecule antagonists of the estrogen related receptor signaling pathway with the pleiotropic PPARgamma coactivator (PGC) from Tox21 10K library (AID 1224841; call rule not given here; note: actives are mostly falling curves and most rising ones were filed inactive; nearly all actives have a fitted effect of over 50% in size)
How it was run: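 Each well held 2,000 PGC/ERR cells, pre-incubated six hours (37 C, 5% CO2). Test substances in DMSO were added by pin tool and left for 18 h at 37 C before luciferase detection by One-Glo.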

[9] = qHTS assay to identify small molecule agonists of the estrogen related receptor signaling pathway with the pleiotropic PPARgamma coactivator (PGC) from Tox21 10K library (AID 1224842); note: nearly all actives have a fitted effect of over 15% in size
How it was run: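 Luminescence from One-Glo (30 min, room temperature) measured after PGC/ERR cells had 18 h at 37 C with pinned compound (23 nL in DMSO). Cells had been seeded at 2,000 per well and pre-incubated 6 h.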

[10] = biological target: Thyrotropin receptor (Homo sapiens) (UniProt P16473); test: qHTS assay to identify small molecule agonists of the thyroid stimulating hormone receptor (TSHR) signaling pathway (AID 1224843; calls by dose curve; note: nearly all actives have a fitted effect of over 45% in size)
Thyrotropin receptor (Homo sapiens), sequence (P16473 whole entry, looked up): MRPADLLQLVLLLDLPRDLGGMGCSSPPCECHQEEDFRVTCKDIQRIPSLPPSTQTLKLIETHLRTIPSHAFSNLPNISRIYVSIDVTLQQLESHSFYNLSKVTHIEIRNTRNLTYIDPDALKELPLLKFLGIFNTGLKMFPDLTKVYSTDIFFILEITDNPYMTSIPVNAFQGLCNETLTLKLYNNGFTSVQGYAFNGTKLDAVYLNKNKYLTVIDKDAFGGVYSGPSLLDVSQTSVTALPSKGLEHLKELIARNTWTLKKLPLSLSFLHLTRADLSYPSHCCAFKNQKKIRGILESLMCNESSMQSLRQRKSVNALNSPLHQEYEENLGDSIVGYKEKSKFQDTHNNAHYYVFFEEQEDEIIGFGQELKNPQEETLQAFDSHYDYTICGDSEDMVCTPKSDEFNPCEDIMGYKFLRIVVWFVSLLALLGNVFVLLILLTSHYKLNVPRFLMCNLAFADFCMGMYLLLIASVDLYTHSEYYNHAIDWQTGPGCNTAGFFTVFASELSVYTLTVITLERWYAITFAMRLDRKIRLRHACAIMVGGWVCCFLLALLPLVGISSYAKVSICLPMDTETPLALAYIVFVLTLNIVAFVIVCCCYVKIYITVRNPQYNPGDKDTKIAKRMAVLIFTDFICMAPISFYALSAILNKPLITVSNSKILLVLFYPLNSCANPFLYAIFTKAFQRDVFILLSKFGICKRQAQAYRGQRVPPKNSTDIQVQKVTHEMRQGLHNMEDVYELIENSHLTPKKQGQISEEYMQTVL
How it was run: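 HEK293 cells stably bearing the thyrotropin receptor were plated at 800 cells/well and challenged with compound (30 min, RT). Accumulated cAMP was quantified via cAMP-d2 competing for cryptate-tagged antibody.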

[11] = qHTS assay to identify small molecule agonists of the hypoxia (HIF-1) signaling pathway - cell viability counter screen (AID 1224844; calls by dose curve; note: nearly all actives have a fitted effect of over 50% in size)
How it was run: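 Multiplexed with the HRE beta-lactamase assay, this viability read used CellTiter-Glo luminescence (30 min, RT) on HRE-bla ME-180 cells treated 17 hrs with compounds in 0.5% dialyzed FBS medium.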

[12] = qHTS assay to identify small molecule agonists of H2AX (AID 1224845; active = well fitted activation curve with a large enough effect in the signal ratio in the repeat runs, not every such curve was filed as active; the % refers to the signal ratio)
How it was run: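 Phospho-H2AX Ser139 measured by HTRF (ex 320 nm; em 665 and 620 nm) after 24 hr antibody incubation. Compounds, 15 concentrations, 0.76% DMSO, were applied to CHO-K1 cells for 3hr at 37C before lysis.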

[13] = qHTS assay to identify small molecule agonists of the hypoxia (HIF-1) signaling pathway (AID 1224846; active = well fitted activation curve with a large enough effect in the signal ratio in the repeat runs, not every such curve was filed as active; the % refers to the signal ratio)
How it was run: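 Hypoxia-pathway activation was scored as increased beta-lactamase from an HRE-controlled reporter in ME-180 cells; plated at 2,000 cells per well with 0.5% dialyzed FBS, they were exposed 17 hrs to compounds and then given CCF4-AM.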

[14] = qHTS assay to identify small molecule agonists of H2AX - cell viability counter screen (AID 1224847; calls by dose curve;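 note: wild-type CHO-K1 cells; top concentration of the series differs between compounds; nearly all actives have a fitted effect of over 30% in size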)
How it was run: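 CHO-K1 cells plated overnight at 37C, then exposed 3 h at 37C to compounds at 15 concentrations (0.76% DMSO final). Viability by CellTiter-Glo luminescence after 30 min at room temperature.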

[15] = qHTS assay to identify small molecule antagonists of the estrogen related receptor (ERR) signaling pathway from Tox21 library (AID 1224848); note: nearly all actives have a fitted effect of over 50% in size
How it was run: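 Reading was by luminescence 30 min after ONE-Glo addition. Before that, ERR cells at 2,000 per well had rested 6 h at 37 C/5% CO2 and then received pin-tooled compounds in DMSO for 18 h at 37 C.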

[16] = qHTS assay to identify small molecule agonists of the estrogen related receptor (ERR) signaling pathway from Tox21 library (AID 1224849; calls by dose curve; note: nearly all actives have a fitted effect of over 15% in size); details: ERR reporter cell line, ONE-Glo luciferase, 18 h; at 92.4 µM (top of the series) unless noted
How it was run: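 Six hours post-seeding at 37 C/5% CO2, ERR cells receive DMSO-solubilised compounds; after 18 h at 37 C, ONE-Glo reagent is applied and luminescence recorded.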

[17] = qHTS RealTime-Glo MT Cell Viability Assay in HepG2 cells - 24 hour (AID 1224867); note: nearly all actives have a fitted effect of over 50% in size
How it was run: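 HepG2 suspension premixed with RealTime-Glo reagents is plated at 600 cells per well and left 5 h at 37 C/5% CO2. Compounds in DMSO then go in, and bioluminescence reflecting viable cell number is recorded over 40 h.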

[18] = qHTS RealTime-Glo MT Cell Viability Assay in HEK293 cells - 32 hour (AID 1224868)
How it was run: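 Reads taken at 0, 8, 16, 24, 32 and 40 h from the same wells. HEK293 cells (600/well) carried RealTime-Glo reagents from seeding, with compound added after a 5 h settle at 37 C.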

[19] = A CellTox Green Cytotoxicity Assay to monitor cytotoxicity in HEK293 cells - 0 hour (AID 1224869); note: nearly all actives have a fitted effect of over 50% in size
How it was run: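 Seeding of HEK293 cells together with cytotoxicity dye preceded a 5 h incubation at 37 C/5% CO2. Test compounds in DMSO were then added and fluorescence monitored across 40 h.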
% is set by controls: 0 for no effect and ±100 for the full control effect.

OCCOc1ccc(OCCO)cc1
inactive: Potency [1] | Potency [2] | Potency [3] | Potency [4] | Potency [5] | Potency [6] | Potency [7] | Potency [8] | outcome [9] | Potency [10] | Potency [11] | outcome [12] | outcome [13] | Potency [14] | Potency [15] | activity change, positive = activation [16] 2.76% | Potency [17] | Potency [18] | Potency [19]

CC(C)(CC(=O)O)C(=O)O
inactive: Potency [1] | Potency [2] | Potency [3] | Potency [4] | Potency [5] | Potency [6] | Potency [7] | Potency [8] | outcome [9] | Potency [10] | Potency [11] | outcome [12] | outcome [13] | Potency [14] | Potency [15] | activity change, positive = activation [16] 3.63% | Potency [17] | Potency [18] | Potency [19]

COC(=O)NN
inactive: Potency [1] | Potency [2] | Potency [3] | Potency [4] | Potency [5] | Potency [6] | Potency [7] | Potency [8] | outcome [9] | Potency [10] | Potency [11] | outcome [12] | outcome [13] | Potency [14] | activity change, positive = activation [16] -24.9% | Potency [17] | Potency [18] | Potency [19]

CC(=O)c1ccccc1O
inactive: Potency [1] | Potency [2] | Potency [3] | Potency [4] | Potency [5] | Potency [6] | Potency [7] | Potency [8] | outcome [9] | Potency [10] | Potency [11] | outcome [12] | outcome [13] | Potency [14] | Potency [15] | activity change, positive = activation [16] 0.43% | Potency [17] | Potency [19]

CC(C)NC(=O)NC(C)C
inactive: Potency [1] | Potency [2] | Potency [3] | Potency [4] | Potency [5] | Potency [6] | Potency [7] | Potency [8] | outcome [9] | Potency [10] | Potency [11] | outcome [12] | outcome [13] | Potency [15] | activity change, positive = activation [16] -2.14% | Potency [17] | Potency [18] | Potency [19]

CCCCCCCCCCCC
inactive: Potency [1] | Potency [2] | Potency [3] | Potency [4] | Potency [5] | Potency [6] | Potency [7] | Potency [8] | outcome [9] | Potency [10] | Potency [11] | outcome [12] | outcome [13] | Potency [14] | Potency [15] | activity change, positive = activation [16] 11.3% | Potency [17] | Potency [18] | Potency [19]

CC(=O)N(CC(O)CO)c1c(I)c(C(=O)NCCO)c(I)c(C(=O)NCC(O)CO)c1I (stereo not given)
inactive: Potency [1] | Potency [2] | Potency [3] | Potency [4] | Potency [5] | Potency [6] | Potency [7] | Potency [8] | outcome [9] | Potency [10] | Potency [11] | outcome [12] | outcome [13] | Potency [14] | Potency [15] | activity change, positive = activation [16] 5.17% [at 42.5 µM] | Potency [17] | Potency [18] | Potency [19]

N#Cc1ccc(C2CCCc3cncn32)cc1 (stereo not given)
inactive: Potency [1] | Potency [2] | Potency [3] | Potency [4] | Potency [5] | Potency [6] | Potency [7] | Potency [8] | outcome [9] | Potency [10] | Potency [11] | outcome [12] | outcome [13] | Potency [14] | activity change, positive = activation [16] -20.4% [at 42.5 µM] | Potency [17] | Potency [19]

CCC=O
inactive: Potency [1] | Potency [2] | Potency [3] | Potency [4] | Potency [5] | Potency [6] | Potency [7] | Potency [8] | outcome [9] | Potency [10] | Potency [11] | outcome [12] | outcome [13] | Potency [14] | activity change, positive = activation [16] 0.85% | Potency [17] | Potency [18] | Potency [19]

C=CCS(=O)(=O)O
inactive: Potency [1] | Potency [2] | Potency [3] | Potency [4] | Potency [5] | Potency [6] | Potency [7] | Potency [8] | outcome [9] | Potency [10] | Potency [11] | outcome [12] | outcome [13] | Potency [14] | activity change, positive = activation [16] 4.55% | Potency [17] | Potency [18] | Potency [19]

C=C(C)C(=O)OCCCCCCCC(C)C
inactive: Potency [1] | Potency [2] | Potency [3] | Potency [4] | Potency [5] | Potency [6] | Potency [7] | Potency [8] | outcome [9] | Potency [10] | Potency [11] | outcome [12] | outcome [13] | Potency [14] | Potency [15] | activity change, positive = activation [16] 2.01% | Potency [17] | Potency [19]

CC(=O)Nc1ccc(S(N)(=O)=O)cc1
inactive: Potency [1] | Potency [2] | Potency [3] | Potency [4] | Potency [5] | Potency [6] | Potency [7] | Potency [8] | outcome [9] | Potency [10] | Potency [11] | outcome [12] | outcome [13] | Potency [14] | activity change, positive = activation [16] 4.26% | Potency [17] | Potency [18] | Potency [19]

CS(=O)(=O)O
inactive: Potency [1] | Potency [2] | Potency [3] | Potency [4] | Potency [5] | Potency [6] | Potency [7] | Potency [8] | outcome [9] | Potency [10] | Potency [11] | outcome [12] | outcome [13] | Potency [14] | Potency [15] | activity change, positive = activation [16] 3.34% | Potency [17] | Potency [18] | Potency [19]

CCC(=O)OC(C)c1ccccc1 (stereo not given)
inactive: Potency [1] | Potency [2] | Potency [3] | Potency [4] | Potency [5] | Potency [6] | Potency [7] | Potency [8] | outcome [9] | Potency [10] | Potency [11] | outcome [12] | outcome [13] | activity change, positive = activation [16] 0.422% | Potency [17] | Potency [18] | Potency [19]
